Bioassay records (PubChem)
CBFb RUNX1 block: qHTS Assay for Compounds Blocking the Interaction Between CBF-beta and RUNX1 for the Treatment of Acute Myeloid Leukemia | Potency, µM (doses to about 59.8 µM), inactives show top-dose activity, negative = inhibition, usual class: inhibitors | 230,000 tested, under 10 active | Runt-related transcription factor 1 (Homo sapiens) + Core-binding factor subunit beta … | AlphaScreen CBFb-His/RUNX1-biotin binding, biochemical; further: % of control where 0% means no effect
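Bead-based AlphaScreen assay; binding partners His-tagged CBF-beta and biotinylated RUNX1 at 30 nM each. Compound exposure 15 min after a 20-min protein preincubation; bead step 90 min; all steps at room temperature.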
KCNH2 WT inh: qHTS for Inhibitors of KCHN2 3.1: Wildtype qHTS | U2OS, BacMam KCNH2, thallium flux FluxOr; active compounds read low | activity change, % at 1.84 µM | actives 0.37% (n = 340,000) | AID 720551, 2013;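 active means maximum activity change below -70%; inconclusive means maximum activity change between -70% and -50%; inactive means maximum activity change above -50%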; further: on the % scale 0 is the no-effect control and ±100 the full control effect
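U2OS cells were transduced with wild-type KCNH2 virus (2.03 x 10^8 / mL) for 4 h at room temperature, then cultured overnight at 37 C. Thallium flux was read with FluxOr dye. Rate constants were normalized to DMSO controls.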
MBNL1-CUG inh: qHTS Assay for Inhibitors of MBNL1-poly(CUG) RNA binding; TR-FRET MBNL1-His/biotin-(CUG)12 binding, 665/545 ratio; Potency, µM (series often up to 57.5 µM), inactives show at the top dose activity change, negative = inhibition, hits mostly inhibitors; actives 0.036% (n = 280,000); AID 2675, 2010; active means well fitted inhibition curve with a large enough effect in the signal ratio, with a control signal flat, not every such curve was filed as active; inconclusive means small, poorly fitted or top-dose-only effect, or effect the other way, or a change in a side signal; inactive means no such curve, though single readings can be large or run the other way; the % refers to the signal ratio; further: potency means the concentration at half of the fitted maximal effect; on the % scale 0 is the no-effect control and ±100 the full control effect
Target sequence (Q9NR56 whole entry, looked up): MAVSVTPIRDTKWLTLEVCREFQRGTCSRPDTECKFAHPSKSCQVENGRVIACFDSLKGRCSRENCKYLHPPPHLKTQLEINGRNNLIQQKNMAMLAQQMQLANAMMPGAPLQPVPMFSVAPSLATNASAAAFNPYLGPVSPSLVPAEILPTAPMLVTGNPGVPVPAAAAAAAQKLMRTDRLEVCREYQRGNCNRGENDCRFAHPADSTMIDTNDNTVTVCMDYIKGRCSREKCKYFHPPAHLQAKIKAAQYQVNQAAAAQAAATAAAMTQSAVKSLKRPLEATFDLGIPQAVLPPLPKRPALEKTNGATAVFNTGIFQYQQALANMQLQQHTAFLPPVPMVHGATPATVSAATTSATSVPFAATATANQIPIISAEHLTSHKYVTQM
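His-tagged MBNL1 binding to biotinylated (CUG)12 RNA was measured by TR-FRET using terbium anti-His antibody (0.055 ng/ul final) and streptavidin-XL665 (5 nM final). Compounds were titrated 92 nM to 58 uM; 60 min at room temperature.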
PLK1 PBD block: qHTS for Inhibitors of PLK1-PDB (polo-like kinase 1 - polo-box domain): Primary Screen; Plk1 PBD binding of FITC phosphopeptide, fluorescence polarization; Potency, µM, inactives show max response, negative = inhibition, actives largely listed as inhibitors; actives 2.8% (n = 360,000); further: potency means the concentration at half of the fitted maximal effect; series mostly up to about 57 µM; on the % scale 0 is the no-effect control and ±100 the full control effect; nearly all actives have a fitted effect of over 65% in size
KCNH2 3.1 block: qHTS for Inhibitors of KCHN2 3.1: Mutant qHTS. activity change, % (tested at about 1.8 µM). Potassium voltage-gated channel subfamily H member 2, brain isoform KCNH2 3.1 (human). AID 720553, 2013. U2OS KCNH2 3.1, thallium flux FluxOr; active compounds read low. actives 0.95% (n = 340,000);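 active means maximum activity change below -70%; inconclusive means maximum activity change from -70% to -50%; inactive means maximum activity change above -50%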;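 further: thallium influx rate constant from kinetic fluorescence after stimulation buffer; on the % scale 0 is the no-effect control and ±100 the full control effect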
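Channel expression came from 3.1 mutant virus (1.77 x 10^8 /mL) applied to suspended U2OS cells for 4 h. Flux was tracked with FluxOr dye plus Red40 quencher, and kinetic rate constants normalized to controls.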
VDR inh: Inhibitors of the vitamin D receptor (VDR): qHTS; Vitamin D3 receptor (Homo sapiens), P11473; Potency, µM, inactives show max response, negative = inhibition, hits mostly inhibitors; VDR-SRC2-3 peptide fluorescence polarization, 2 h; actives 0.93% (n = 400,000); further: potency means the concentration at half of the fitted maximal effect; on the % scale 0 is the no-effect control and ±100 the full control effect
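Signal is fluorescence polarization, reporting how far test compounds block the interaction of VDR with the SRC2-3 coregulator peptide after a 2 h room-temperature incubation.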
* hit, by the source's call; ? = inconclusive; . = no result given. Sampled rows, rich in hits. Any-hit rate of the full collection: about 3.8%. Unless noted, the call rests on the fitted dose curve; in most records, active means well fitted curve in the direction sought with a large enough effect; inconclusive means small, poorly fitted or top-dose-only effect, or another doubt; inactive means no such curve, though single readings can be large; an effect the other way counts as inactive or inconclusive.

SMILES	CBFb RUNX1 block	KCNH2 WT inh	MBNL1-CUG inh	PLK1 PBD block	KCNH2 3.1 block	VDR inh
CCC(=O)Nc1ccc(Cl)c(NC(=O)c2ccc([N+](=O)[O-])cc2)c1	1.2%	-3.5	?	8.44µM*	-7.7	?
COc1c(C)cc(S(=O)(=O)Nc2cccc(-c3ccc(N4CCOCC4)nn3)c2)c(C)c1C	.	.	.	.	.	3.1%
COc1ccc(C)cc1-n1nnc(S(=O)(=O)c2ccc(C)cc2)c1C	.	.	.	.	.	-9.3%
O=c1oc2ccccc2cc1-c1nc2c(s1)CCc1ccccc1-2	10.2%	-4.3	.	15µM*	-27.8	-11.1%
COc1ccc(CCNC(=O)CNS(=O)(=O)c2ccc(N(C)C)c([N+](=O)[O-])c2)cc1OC	.	-0.1	?	-27.7%	3.4	-19.5%
CCOc1cc(CNCc2ccccc2)ccc1OCc1ccc(Cl)cc1	.	35.9	3.7%	-3.7%	-3.4	10.4%
CCOc1cc(/C=C2\C(=O)N(c3nc(-c4ccc(Br)cc4)cs3)N=C2c2ccccc2)ccc1O	?	6.4	10.5%	?	-2.8	-15.2%
O=C(NC1CC(=O)N(c2ccc3c(c2)OCCO3)C1)c1c(F)cccc1Cl (stereo unspecified)	.	.	.	.	.	6.7%
COc1ccc(CNC(=O)C2CCN(S(=O)(=O)c3c(C)noc3/C=C/c3cccs3)CC2)cc1	.	.	.	.	.	3.9%
O=C(Nc1cccc(S(=O)(=O)N2CCCCC2)c1)C1CCC1	.	88.2	.	-8.7%	-91.7*	13.0%
CC(NC(=O)C(=O)N1CCOCC1)C(c1cccs1)N1CCN(c2ccccc2)CC1 (stereo unspecified)	.	7.2	-1.9%	21.2µM*	9.2	-26.6%
Cc1ccc(OC2=NS(=O)(=O)c3ccccc32)cc1	-0.4%	6.1	1.9%	-0.9%	0.8	19.4%
C[C@@H]1CCCCO[C@@H](CN(C)C(=O)Nc2ccccc2)[C@@H](C)CN([C@H](C)CO)C(=O)c2cc(N(C)C)ccc2O1	.	-7.1	.	-19.4%	-3.2	.
COc1ccc(CNC(=O)C2CCCN(c3nnc(C)c4c(C)n(-c5ccc(C)cc5)nc34)C2)cc1 (stereo unspecified)	.	.	.	.	.	13.5%
Cc1ccccc1Nc1cc(C(=O)NCC2CCCO2)c2ccccc2n1 (stereo unspecified)	5.6%	-17.2	-7.7%	10.6µM*	24.2	?
CCOC(=O)c1ccccc1NC(=O)N(Cc1ccc(C)cc1)Cc1cccn1-c1nnc(N2CCCC2=O)s1	.	.	.	.	.	5.6%
CCOC(=O)c1c(NC(=O)c2ccoc2C)sc(C)c1C	-0.4%	-15.3	-7.5%	-18.4%	-0.3	16.6%
O=C(c1ccco1)N1CCN(Cc2nnnn2CC2CCCO2)CC1 (stereo unspecified)	1.7%	.	-16.5%	11.9µM*	-7.3	?
CCc1ccc(OC2=NS(=O)(=O)c3ccccc32)cc1	-3.0%	0.7	-3.8%	11.9µM*	-17.9	-4.4%
CCOc1cccc(CN2CCCC(N3CCc4ccccc4C3)C2)c1O (stereo unspecified)	.	9.9	13.6%	-14.1%	-18.5	5.5%
CN(C(=S)NC(=O)Cc1ccccc1)c1ccccc1	3.3%	-20.5	-3.5%	29.9µM*	19.4	-27.9%
COc1ccc(C(=O)N2CCC3(CCCN(c4cccc(-c5ccccc5)c4)C3)CC2)cc1	.	.	.	.	.	-20.0%
COc1ccc(C(=O)Nc2ccc(N3CCN(Cc4ccccc4)CC3)cc2)cc1	1.2%	12.0	-2.5%	-8.4%	-85.0*	-7.7%
Cc1noc(C)c1C(=O)OCC(=O)NCCc1ccc(S(N)(=O)=O)cc1	.	-9.6	.	5.0%	-83.7*	-18.3%
CN1CCC(N(C)C(=O)c2ccc(Cl)c(S(=O)(=O)N3CCOCC3)c2)CC1	.	-194.2*	.	-8.9%	-149.5*	-29.3%
SMILES	CBFb RUNX1 block	KCNH2 WT inh	MBNL1-CUG inh	PLK1 PBD block	KCNH2 3.1 block	VDR inh
CN1C/C(=C/c2ccccc2[N+](=O)[O-])C(=O)/C(=C\c2ccccc2[N+](=O)[O-])C1	.	14.3	.	-17.9%	-14.9	70.8µM*
Cc1nc(NC(C)c2ccccc2)sc1C(=O)Nc1ccccc1 (stereo unspecified)	4.4%	3.6	.	23.8µM*	6.1	-16.1%
Cc1c(C(=O)NCc2ccc(N(C)C)cc2)oc2c1-c1nn(Cc3cccc(Cl)c3)cc1CC2	.	.	.	.	.	10.5%
O=S(=O)(Nc1cccc2cccnc12)c1ccc(Br)s1	5.9%	.	.	.	.	.
Cn1ncc(Cl)c1C(=O)Nc1cccc(Cl)c1	-0.9%	-2.0	-5.3%	23.8µM*	4.1	?
Cc1ccc(Cn2c(CNC(=O)CCc3ccccc3)nc3cccnc32)cc1	.	.	.	.	.	-0.1%
C=CCOc1ccc(/C=C2\SC(=S)N(NS(=O)(=O)c3ccc(C)cc3)C2=O)cc1	.	5.1	6.5%	26.7µM*	17.5	-14.9%
CCOc1ccc(CNc2ccc(N3CCCC3)cc2)cc1	?	25.2	11.4%	?	-6.6	3.98µM*
CCOC(=O)c1cccc(Nc2nc(C(=O)OCC)nc3ccccc23)c1	.	.	.	.	.	9.0%
CC(=O)OCCBr	17.7%	.	.	.	.	1.9%
COc1ccc(OCc2ccc(-c3nc(C#N)c(NCc4cccnc4)o3)o2)cc1	.	.	.	.	.	11.0%
O=C(c1ccc2nccnc2c1)N1CCN(Cc2ccc3c(c2)OCO3)CC1	2.3%	-3.2	16.0%	-9.8%	-87.3*	-10.2%
COC(=O)c1cc(-c2ccccc2)sc1NC(=O)CN1C(=O)c2ccccc2C1=O	3.9%	-11.0	-0.2%	11.9µM*	-1.6	-26.6%
S=C(c1ccc(-c2ccccc2Cl)o1)N1CCOCC1	-20.8%	2.9	?	5.32µM*	-7.0	-62.4%
CCCCN(C)CCCNC(=O)c1cn(CC)c2ccc(S(=O)(=O)N3CCc4ccccc4C3)cc2c1=O	0.3%	?	-5.8%	-7.4%	-91.4*	-1.2%
C=CCn1cccc(C(=O)Nc2cc(OC)c(OC)c(OC)c2)c1=O	2.6%	-4.1	-5.2%	21.2µM*	-1.4	-14.2%
CNC(CC(=O)c1ccc([N+](=O)[O-])cc1)C(Cl)(Cl)Cl (stereo unspecified)	-25.3%	3.1	?	2.67µM*	5.7	17.8µM*
O=C(CCc1ccccc1)Nc1ccnn1C1CCN(C/C=C/c2ccccc2)CC1	.	21.7	0.8%	-7.7%	?	8.7%
CC(/C=N/n1c(COc2ccccc2)n[nH]c1=S)=C\c1ccco1	-23.3%	-1.2	9.2%	21.2µM*	0.0	-18.0%
